This passage reports inhibition results from PubChem BioAssay AID651598 (Sanford-Burnham Center for Chemical Genomics, 2012).

Several values for one entry are separate records, joined by “and”; a condition that tells them apart may be missing. Equal entries are not always repeated.

What is called inhibition is the change of the read-out against control, counted positive when it falls.

In this experiment the target is C-X-C chemokine receptor type 6 (Homo sapiens) (UniProt O00574). As to the kind of experiment: apelin receptor (APJ) antagonists, SAR follow-up, counter-screen for CXCR6 antagonist project, cell-based, beta-arrestin, DiscoveRx, panel, CHO-K1 (AID 651598). The settings on record: CHO-K1 PathHunter beta-arrestin luminescence, antagonist mode; run 6, at 80 µM (top of the series). A general note: A counterscreen serves to expose hits that act by an unwanted route or on another target.
Chain of C-X-C chemokine receptor type 6 (Homo sapiens) (O00574 whole entry, looked up): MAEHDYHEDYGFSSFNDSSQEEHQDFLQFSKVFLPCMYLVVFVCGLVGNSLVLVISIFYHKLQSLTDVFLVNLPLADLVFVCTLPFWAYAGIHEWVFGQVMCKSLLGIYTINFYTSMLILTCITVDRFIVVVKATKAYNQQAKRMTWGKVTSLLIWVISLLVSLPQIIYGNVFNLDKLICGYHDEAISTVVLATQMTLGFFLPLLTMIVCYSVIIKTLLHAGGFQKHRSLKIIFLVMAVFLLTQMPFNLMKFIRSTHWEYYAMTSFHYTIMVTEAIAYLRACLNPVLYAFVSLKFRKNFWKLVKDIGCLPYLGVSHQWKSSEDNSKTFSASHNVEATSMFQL
As for `COc1cc(C(=O)NC2CC3CCCC(C2)N3CC(=O)Nc2ccccc2)cc(OC)c1OC` (stereo not drawn), the inhibition is 85.3% and 54.2% and 27.6%.

Consider `COc1cc(C(=O)NC2CC3CCC(C2)N3CC(=O)Nc2ccccc2)cc(OC)c1OC` (stereo not drawn), for which the inhibition is 57.4% and -0.766%.

Take `COc1cc(C(=O)NC2CCN(CC(=O)Nc3ccccc3)CC2)cc(OC)c1OC`: the inhibition was 20.7%.
